In PubChem BioAssay (EPA / NIEHS):
Calls of active or inactive are those of the source. Rule for the calls: active = hit-call score of the fitted dose curve at least 0.9, where 1 is the maximum; inactive = score below 0.9.

Assays:
[1] = read-out: Plasminogen activator inhibitor-1 (PAI1), SERPINE1 (gene 5054); experiment: BSK_BE3C_PAI1: BioMAP Diversity Plus: BE3C Assay for Plasminogen activator inhibitor-1 (PAI1) Biomarker Activity (AID 2283037); conditions: primary human bronchial epithelial cells; actives raise or lower the signal
How it was run: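 PAI-1 was measured by ELISA in human primary bronchial epithelial cultures 24 h after chemical dosing, with cytotoxicity checked by SRB total-protein staining in parallel cultures. Activity was fitted in both directions relative to DMSO.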

[2] = read-out: urokinase plasminogen activator (uPA), PLAU (gene 5328); experiment: BSK_BE3C_uPA: BioMAP Diversity Plus: BE3C Assay for urokinase plasminogen activator (uPA) Biomarker Activity (AID 2283038); conditions: primary human bronchial epithelial cells; actives raise or lower the signal
How it was run: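 Measured by ELISA: uPA from human primary bronchial epithelial cells 24 h after chemical treatment. Values derive from bidirectional curve fitting with DMSO serving as negative control. Total protein by SRB staining in parallel wells flagged overt cytotoxicity.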

[3] = read-out: Urokinase-type plasminogen activator receptor (uPAR), PLAUR (gene 5329); experiment: BSK_BE3C_uPAR: BioMAP Diversity Plus: BE3C Assay for Urokinase-type plasminogen activator receptor (uPAR) Biomarker Activity (AID 2283039); conditions: primary human bronchial epithelial cells; actives raise or lower the signal
How it was run: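 uPAR levels were measured by ELISA after 24 h compound treatment of primary human bronchial epithelial cells, fitted in both directions relative to DMSO. Parallel SRB staining served as the cytotoxicity read-out.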

[4] = read-out: Interleukin-6 (IL6), IL6 (gene 3569); experiment: BSK_CASM3C_IL6: BioMAP Diversity Plus: CASM3C Assay for Interleukin-6 (IL6) Biomarker Activity for (AID 2283040); conditions: primary human coronary artery smooth muscle cells; actives raise or lower the signal
[5] = read-out: Tissue plasminogen activator (tPA), PLAT (gene 5327); experiment: BSK_BE3C_tPA: BioMAP Diversity Plus: BE3C Assay for Tissue plasminogen activator (tPA) Biomarker Activity (AID 2283041); conditions: primary human bronchial epithelial cells; actives raise or lower the signal
How it was run: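 tPA measured by ELISA 24 h after dosing human primary bronchial epithelial cells (BE3C system). Changes in either direction were fitted against DMSO. Parallel cultures were stained with SRB to flag overt cytotoxicity.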

[6] = read-out: Interleukin-8 (IL8), CXCL8 (gene 3576); experiment: BSK_CASM3C_IL8: BioMAP Diversity Plus: CASM3C Assay for Interleukin-8 (IL8) Biomarker Activity (AID 2283042); conditions: primary human coronary artery smooth muscle cells; actives raise or lower the signal;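 note: IL-8 protein level quantified by ELISA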
[7] = read-out: Human Leukocyte Antigen - DR isotype (HLADR), HLA-DRA (gene 3122); experiment: BSK_CASM3C_HLADR: BioMAP Diversity Plus: CASM3C Assay for Human Leukocyte Antigen - DR isotype (HLADR) Biomarker Activity (AID 2283043); conditions: primary human coronary artery smooth muscle cells; actives raise or lower the signal;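 note: cell-surface HLA-DR protein level quantified by ELISA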
[8] = read-out: Macrophage colony-stimulating factor (MCSF), CSF1 (gene 1435); experiment: BSK_CASM3C_MCSF: BioMAP Diversity Plus: CASM3C Assay for Macrophage colony-stimulating factor (MCSF) Biomarker Activity (AID 2283044); conditions: primary human coronary artery smooth muscle cells; actives raise or lower the signal;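 note: M-CSF protein amount quantified by ELISA after 24 h exposure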
[9] = read-out: Low-density lipoprotein receptor (LDLR), LDLR (gene 3949); experiment: BSK_CASM3C_LDLR: BioMAP Diversity Plus: CASM3C Assay for Low-density lipoprotein receptor (LDLR) Biomarker Activity (AID 2283045); conditions: primary human coronary artery smooth muscle cells; actives raise or lower the signal;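 note: LDLR protein level on the cell surface quantified by ELISA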
[10] = read-out: Transforming growth factor beta 1 (TGFb1), TGFB1 (gene 7040); experiment: BSK_BE3C_TGFb1: BioMAP Diversity Plus: BE3C Assay for Transforming growth factor beta 1 (TGFb1) Biomarker Activity (AID 2283036); conditions: primary human bronchial epithelial cells; actives raise or lower the signal
How it was run: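 ELISA readout of TGF-b1 from human lung bronchial epithelial primary cells, taken 24 h post-treatment. Gain or loss of signal fitted relative to DMSO baseline, with parallel SRB staining for overt cytotoxicity.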

Measured: AC50

Cn1c(=O)c2c(ncn2C)n(C)c1=O
not listed: [10]
inactive: all other assays above

CCCCCCc1ccc(O)cc1O
active: [10] 24.6 µM | [1] 31.6 µM | [2] 31.4 µM | [3] 34.1 µM | [5] 13.2 µM | [9] 11.9 µM
inactive: [4] | [6] | [7] | [8]

O=c1[nH]c2ccc(S(=O)CCN3CCC(Cc4ccc(F)cc4)CC3)cc2o1 (stereo not given)
inactive: all assays above

CC(O)CN(CCN(CC(C)O)CC(C)O)CC(C)O (stereo not given)
inactive: all assays above

CC(C)=CCC/C(C)=C/CO
inactive: all assays above

C=CCCCCCCCCC(=O)O
inactive: all assays above

NC(=O)NO
inactive: all assays above

CC[C@H]1CC[C@H](NCc2cc3c(cc2OC)[C@H]2C[C@H]2C(=O)N3C)[C@H](c2ccccc2)N1
not listed: [10]
inactive: all other assays above

Cn1c(=O)cc(Oc2ccc(F)cc2F)c2cnc(NCC(C)(C)O)nc21
active: [1] 9.04 µM | [4] 5.13 µM | [6] 3.16 µM | [7] 1.42 µM
inactive: all other assays above

CCNc1ccccc1
inactive: all assays above

CC(C)=CCCC(C)=CC=O
inactive: all assays above

CC(C)CC(C)(O)C#CC(C)(O)CC(C)C (stereo not given)
not listed: [10]
inactive: all other assays above

CC(C)(O)c1coc(S(=O)(=O)NC(=O)Nc2c3c(cc4c2CCC4)CCC3)c1
inactive: all assays above

CCCN(C1CCN(C(=O)C2CCNCC2)CC1)[C@@H]1CCc2ccc(OC)cc2C1
active: [9] 35 µM
inactive: all other assays above

CCOCCOCCOCCO
inactive: all assays above

O=C(O)c1cc(N=Nc2ccc(S(=O)(=O)Nc3ccccn3)cc2)ccc1O
not listed: [10]
inactive: all other assays above

COC(=O)c1c(Cl)c(Cl)c(C(=O)OC)c(Cl)c1Cl
not listed: [10]
inactive: all other assays above

CC(C)CCO
not listed: [10]
inactive: all other assays above

CC(=O)OC[C@H]1O[C@@](COC(C)=O)(O[C@H]2O[C@H](COC(C)=O)[C@@H](OC(C)=O)[C@H](OC(C)=O)[C@H]2OC(C)=O)[C@@H](OC(C)=O)[C@@H]1OC(C)=O
not listed: [10]
inactive: all other assays above

CC1=CC(=O)CC(C)(C)C1
not listed: [10]
inactive: all other assays above

Nc1nc2ncc(CNc3ccc(C(=O)N[C@@H](CCC(=O)O)C(=O)O)cc3)nc2c(=O)[nH]1
not listed: [10]
inactive: all other assays above

CC/C(=C\C(=N/O)C(N)=O)C(C)[N+](=O)[O-] (stereo not given)
active: [7] 22.3 µM
not listed: [10]
inactive: all other assays above

CNS(=O)(=O)c1cc(C(=O)N2CCC(CCN3C4CCC3CC(n3c(C)nc5ccccc53)C4)(c3cccc(F)c3)CC2)c(Cl)cc1F (stereo not given)
active: [4] 5.62 µM | [7] 28.5 µM | [9] 5.4 µM
not listed: [10]
inactive: all other assays above

CCC(C)(C)C(=O)O[C@H]1C[C@@H](C)C=C2C=C[C@H](C)[C@H](CC[C@@H]3C[C@@H](O)CC(=O)O3)[C@H]21
active: [1] 31.9 µM | [3] 32.5 µM | [5] 5.4 µM | [6] 34.2 µM | [7] 20 µM | [8] 20 µM | [9] 20 µM
inactive: [4]

COCCOCCOCCOC
not listed: [10]
inactive: all other assays above

Oc1ccc2c(c1)-c1ccccc1C2
not listed: [10]
inactive: all other assays above

CC(=O)OCCC(C)C
not listed: [10]
inactive: all other assays above

CC(C)c1cccc(C(C)C)c1N1C(=O)c2ccc(O)cc2C1=O
inactive: [2] | [4] | [6]
active: [1] 9.07 µM | [5] 27.2 µM | [7] 14.1 µM | [8] 32 µM | [9] 36.3 µM

CC[C@H](C)C(=O)O[C@H]1C[C@@H](C)C=C2C=C[C@H](C)[C@H](CC[C@@H]3C[C@@H](O)CC(=O)O3)[C@H]21
active: [1] 28.8 µM | [2] 32.1 µM | [3] 30.9 µM | [5] 25.6 µM | [7] 19.9 µM
inactive: [4] | [6] | [8] | [9]

COCCOc1cc2cc(C(=O)NC3CCN(C(C)C)CC3)n(CC(=O)Nc3ccc(Cl)cn3)c2cn1
not listed: [10]
inactive: all other assays above

O=C(NS(=O)(=O)/C=C/c1ccccc1)c1ccc(F)cc1Cl
not listed: [10]
inactive: all other assays above

Cc1ccc(O)cc1
not listed: [10]
inactive: all other assays above

CCCCC(CC)COC(=O)CCCCCCCCC(=O)OCC(CC)CCCC (stereo not given)
not listed: [10]
inactive: all other assays above

O=C(OC[C@H]1O[C@@H](OC(=O)c2cc(O)c(O)c(OC(=O)c3cc(O)c(O)c(O)c3)c2)[C@H](OC(=O)c2cc(O)c(O)c(OC(=O)c3cc(O)c(O)c(O)c3)c2)[C@@H](OC(=O)c2cc(O)c(O)c(OC(=O)c3cc(O)c(O)c(O)c3)c2)[C@@H]1OC(=O)c1cc(O)c(O)c(OC(=O)c2cc(O)c(O)c(O)c2)c1)c1cc(O)c(O)c(OC(=O)c2cc(O)c(O)c(O)c2)c1
active: [2] 1.87 µM | [3] 4.13 µM | [5] 1.45 µM | [7] 6.1 µM
not listed: [10]
inactive: all other assays above

C[C@](N)(Cc1ccc(O)c(O)c1)C(=O)O
not listed: [10]
inactive: all other assays above

CCCCCCCCO
not listed: [10]
inactive: all other assays above

CCc1cc(SCc2sc(-c3ccc(C(F)(F)F)cc3)nc2CN2CCN(c3ccc(OC)cc3)CC2)ccc1OCC(=O)O
active: [1] 3.07 µM | [2] 5.31 µM | [3] 5.38 µM | [4] 20 µM | [5] 5.23 µM | [6] 34.1 µM | [7] 18.7 µM | [8] 36.1 µM | [9] 31.7 µM

CNCc1ccc(NC(=O)c2c[nH]c3c2C(=O)CCC3)cc1
not listed: [10]
inactive: all other assays above

O=C(O)c1cccc(N(Cc2cccnc2)c2ccc(OC(F)F)c(OC(F)F)c2)c1
active: [1] 31.3 µM | [7] 8.72 µM | [8] 11.7 µM
not listed: [10]
inactive: all other assays above

O=C(CCCCCCCCc1cccnc1)N1CCC(C=C(c2ccccc2)c2ccccc2)CC1
inactive: [4]
active: [1] 19.3 µM | [2] 24.7 µM | [3] 17.9 µM | [5] 19.5 µM | [6] 38.3 µM | [7] 35 µM | [8] 38 µM | [9] 34.3 µM

CC(C)CCCCCCCOC(=O)CCCCC(=O)OCCCCCCCC(C)C
not listed: [10]
inactive: all other assays above

Nc1ccc(Nc2ccccc2)cc1
not listed: [10]
inactive: all other assays above

CC(C)=CCCC(C)CCO (stereo not given)
not listed: [10]
inactive: all other assays above

C=CC(=C)CCC=C(C)C
not listed: [10]
inactive: all other assays above

COc1ccc(-n2nc(C(F)F)cc2-c2ccc(S(C)=O)cc2)cc1 (stereo not given)
not listed: [10]
inactive: all other assays above
